# From publication PMC7862700, “An all-to-all approach to the identification of sequence-specific readers for epigenetic DNA modifications on cytosine”
# Key:
# Experiment in all cases: DAPPL (digital affinity profiling via proximity ligation, sequencing); 10 mM Tris-HCl pH 7.5, 50 mM NaCl, 1 mM DTT, 4% glycerol, room temperature, 30 min; GST-TFs on glutathione beads, 16-mer random dsDNA library, 0.1% formaldehyde crosslink after washing; high values mean tight binding
# FEV = target: T1, FEV (Homo sapiens, UniProt Q99581 1-238); details: protein: recombinant; tags: N-terminal GST; dsDNA, one strand shown
# T1 sequence: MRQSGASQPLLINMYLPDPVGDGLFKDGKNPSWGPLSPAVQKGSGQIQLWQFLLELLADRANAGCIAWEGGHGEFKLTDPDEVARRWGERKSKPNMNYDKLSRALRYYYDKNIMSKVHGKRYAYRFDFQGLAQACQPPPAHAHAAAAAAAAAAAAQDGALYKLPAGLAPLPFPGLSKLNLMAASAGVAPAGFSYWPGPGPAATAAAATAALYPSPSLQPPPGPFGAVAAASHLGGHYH
# Summary of the method: (§1)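 Human transcription factors were made in yeast as GST fusions, captured on glutathione beads and barcoded with DNA. With a tag-only sample included, the pool was incubated with 200 nmole of a random double-stranded 16-mer DNA library in Tris/NaCl/DTT/glycerol buffer at room temperature for 30 min, then crosslinked with 0.1% formaldehyde after washing, ligated by proximity, amplified and sequenced. For binding signal, each hexamer's read frequency for a factor is divided by its frequency for the tag-only sample.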
# ETV5 = ETV5 (Homo sapiens, UniProt P41161 1-510); details: protein: recombinant; tags: N-terminal GST; dsDNA, one strand shown
# Summary of the method: as §1
# HSF1 = HSF1 (Homo sapiens, UniProt Q00613 1-529); details: protein: recombinant; tags: N-terminal GST; chain copies: 3; dsDNA, one strand shown
# Summary of the method: as §1
# SPIC = target: T2, SPIC (Homo sapiens, UniProt Q8N5J4 1-248); details: protein: recombinant; tags: N-terminal GST; dsDNA, one strand shown
# T2 sequence: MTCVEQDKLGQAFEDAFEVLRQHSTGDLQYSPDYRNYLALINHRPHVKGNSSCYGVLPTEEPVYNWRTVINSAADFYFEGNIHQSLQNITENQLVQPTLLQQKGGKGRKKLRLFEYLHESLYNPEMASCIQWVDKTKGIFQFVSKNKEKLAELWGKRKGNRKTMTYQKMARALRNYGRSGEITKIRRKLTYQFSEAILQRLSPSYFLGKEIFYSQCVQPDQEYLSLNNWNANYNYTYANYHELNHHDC
# Summary of the method: as §1
# ELF4 = ELF4 (Homo sapiens, UniProt Q99607 1-663); details: protein: recombinant; tags: N-terminal GST; dsDNA, one strand shown
# Summary of the method: as §1
# ELK4 = target: T3, ELK4 (Homo sapiens, UniProt P28324-2 1-405); details: protein: recombinant; tags: N-terminal GST; dsDNA, one strand shown
# T3 sequence: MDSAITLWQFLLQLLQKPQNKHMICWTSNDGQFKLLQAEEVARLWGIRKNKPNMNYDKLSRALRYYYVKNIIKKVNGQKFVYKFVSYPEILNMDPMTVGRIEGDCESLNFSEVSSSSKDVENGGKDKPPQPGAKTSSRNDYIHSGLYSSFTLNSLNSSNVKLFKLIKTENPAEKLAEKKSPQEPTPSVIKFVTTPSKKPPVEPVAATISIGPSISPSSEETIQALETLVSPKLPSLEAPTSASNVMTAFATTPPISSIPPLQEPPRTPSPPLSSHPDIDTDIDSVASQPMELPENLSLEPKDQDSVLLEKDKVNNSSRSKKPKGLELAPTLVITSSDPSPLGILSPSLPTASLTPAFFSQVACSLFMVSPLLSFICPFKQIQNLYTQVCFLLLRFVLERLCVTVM
# Summary of the method: as §1
# ETV2 = target: T4, ETV2 (Homo sapiens, UniProt O00321 1-342); details: protein: recombinant; tags: N-terminal GST; dsDNA, one strand shown
# T4 sequence: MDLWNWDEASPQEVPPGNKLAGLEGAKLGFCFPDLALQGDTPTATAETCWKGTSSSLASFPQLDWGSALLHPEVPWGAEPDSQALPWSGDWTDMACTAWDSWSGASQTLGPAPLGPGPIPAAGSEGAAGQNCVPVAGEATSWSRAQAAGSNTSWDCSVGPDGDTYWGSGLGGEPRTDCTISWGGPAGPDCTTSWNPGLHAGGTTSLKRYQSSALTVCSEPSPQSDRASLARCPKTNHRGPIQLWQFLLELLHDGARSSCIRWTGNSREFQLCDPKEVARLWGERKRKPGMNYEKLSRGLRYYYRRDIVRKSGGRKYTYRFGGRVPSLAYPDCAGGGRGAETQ
# Summary of the method: as §1
# ELF3 = target: T5, ELF3 (Homo sapiens, UniProt P78545 1-371); details: protein: recombinant; tags: N-terminal GST; dsDNA, one strand shown
# T5 sequence: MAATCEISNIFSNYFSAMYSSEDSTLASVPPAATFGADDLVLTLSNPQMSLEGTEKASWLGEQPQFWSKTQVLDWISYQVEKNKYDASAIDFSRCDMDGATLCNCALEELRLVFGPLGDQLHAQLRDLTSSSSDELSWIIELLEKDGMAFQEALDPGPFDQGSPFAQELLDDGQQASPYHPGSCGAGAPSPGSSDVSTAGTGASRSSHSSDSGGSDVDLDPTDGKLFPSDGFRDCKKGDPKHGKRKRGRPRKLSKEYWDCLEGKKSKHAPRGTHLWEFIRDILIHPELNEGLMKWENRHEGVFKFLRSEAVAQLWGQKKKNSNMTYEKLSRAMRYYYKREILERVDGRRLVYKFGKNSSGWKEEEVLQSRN
# Summary of the method: as §1
# CRX = CRX (Homo sapiens, UniProt O43186 1-299); details: protein: recombinant; tags: N-terminal GST; dsDNA, one strand shown
# Summary of the method: as §1
# ETV1 = ETV1 (Homo sapiens, UniProt P50549 1-477); details: protein: recombinant; tags: N-terminal GST; dsDNA, one strand shown
# Summary of the method: as §1
# ERF = target: T6, ERF (Homo sapiens, UniProt P50548 1-548); details: protein: recombinant; tags: N-terminal GST; dsDNA, one strand shown
# T6 sequence: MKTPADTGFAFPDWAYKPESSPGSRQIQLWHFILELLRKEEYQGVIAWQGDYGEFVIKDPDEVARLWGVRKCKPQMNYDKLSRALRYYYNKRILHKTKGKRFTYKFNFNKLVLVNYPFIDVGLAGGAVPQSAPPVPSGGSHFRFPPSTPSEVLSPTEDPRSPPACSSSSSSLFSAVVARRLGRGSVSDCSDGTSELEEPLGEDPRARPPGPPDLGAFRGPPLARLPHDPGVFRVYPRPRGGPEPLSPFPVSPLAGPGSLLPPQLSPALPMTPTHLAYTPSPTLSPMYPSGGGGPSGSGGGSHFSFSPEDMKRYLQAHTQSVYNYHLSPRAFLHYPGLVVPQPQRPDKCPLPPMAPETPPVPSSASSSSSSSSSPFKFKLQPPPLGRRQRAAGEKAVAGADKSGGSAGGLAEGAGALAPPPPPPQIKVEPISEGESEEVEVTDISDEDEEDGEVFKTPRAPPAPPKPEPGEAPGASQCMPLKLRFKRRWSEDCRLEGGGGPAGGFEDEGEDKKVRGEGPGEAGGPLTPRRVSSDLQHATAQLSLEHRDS
# Summary of the method: as §1
# ETV3L = target: T7, ETV3L (Homo sapiens, UniProt Q6ZN32 1-361); details: protein: recombinant; tags: N-terminal GST; dsDNA, one strand shown
# T7 sequence: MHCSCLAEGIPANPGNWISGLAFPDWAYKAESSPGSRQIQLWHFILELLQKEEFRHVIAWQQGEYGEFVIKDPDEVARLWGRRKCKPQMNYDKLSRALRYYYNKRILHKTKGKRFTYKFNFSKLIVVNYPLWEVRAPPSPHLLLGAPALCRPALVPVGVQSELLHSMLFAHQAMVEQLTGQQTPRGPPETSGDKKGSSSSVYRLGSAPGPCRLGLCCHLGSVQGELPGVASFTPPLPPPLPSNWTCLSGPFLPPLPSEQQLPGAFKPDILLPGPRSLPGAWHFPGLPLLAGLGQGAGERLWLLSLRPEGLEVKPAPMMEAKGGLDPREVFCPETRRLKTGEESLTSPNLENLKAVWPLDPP
# Summary of the method: as §1
# ETS2 = target: T8, ETS2 (Homo sapiens, UniProt P15036 1-469); details: protein: recombinant; tags: N-terminal GST; dsDNA, one strand shown
# T8 sequence: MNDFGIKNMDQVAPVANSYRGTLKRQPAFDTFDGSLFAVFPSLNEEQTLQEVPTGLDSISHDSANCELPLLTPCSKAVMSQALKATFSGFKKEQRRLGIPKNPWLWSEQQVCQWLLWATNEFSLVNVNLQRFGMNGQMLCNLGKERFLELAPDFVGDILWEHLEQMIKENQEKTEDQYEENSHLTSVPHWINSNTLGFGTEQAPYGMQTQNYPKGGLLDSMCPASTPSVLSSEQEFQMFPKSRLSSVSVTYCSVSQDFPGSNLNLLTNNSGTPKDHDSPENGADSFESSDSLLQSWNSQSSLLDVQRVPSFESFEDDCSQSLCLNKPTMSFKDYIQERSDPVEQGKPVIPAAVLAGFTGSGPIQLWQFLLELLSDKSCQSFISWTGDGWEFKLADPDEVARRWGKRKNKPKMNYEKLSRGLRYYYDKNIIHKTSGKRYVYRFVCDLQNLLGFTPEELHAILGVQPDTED
# Summary of the method: as §1
# SPDEF = target: T9, SPDEF (Homo sapiens, UniProt O95238 1-335); details: protein: recombinant; tags: N-terminal GST; dsDNA, one strand shown
# T9 sequence: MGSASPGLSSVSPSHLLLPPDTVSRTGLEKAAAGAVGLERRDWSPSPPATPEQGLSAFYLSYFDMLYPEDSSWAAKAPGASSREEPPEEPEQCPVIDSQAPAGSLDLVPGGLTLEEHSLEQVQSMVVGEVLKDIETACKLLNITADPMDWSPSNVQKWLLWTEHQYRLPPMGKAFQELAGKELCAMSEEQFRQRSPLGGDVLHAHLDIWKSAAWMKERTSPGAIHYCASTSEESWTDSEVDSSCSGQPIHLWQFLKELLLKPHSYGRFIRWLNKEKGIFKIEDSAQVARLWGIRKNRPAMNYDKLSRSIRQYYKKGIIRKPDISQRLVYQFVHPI
# Summary of the method: as §1
# ETV7 = target: T10, ETV7 (Homo sapiens, UniProt Q9Y603 1-341); details: protein: recombinant; tags: N-terminal GST; dsDNA, one strand shown
# T10 sequence: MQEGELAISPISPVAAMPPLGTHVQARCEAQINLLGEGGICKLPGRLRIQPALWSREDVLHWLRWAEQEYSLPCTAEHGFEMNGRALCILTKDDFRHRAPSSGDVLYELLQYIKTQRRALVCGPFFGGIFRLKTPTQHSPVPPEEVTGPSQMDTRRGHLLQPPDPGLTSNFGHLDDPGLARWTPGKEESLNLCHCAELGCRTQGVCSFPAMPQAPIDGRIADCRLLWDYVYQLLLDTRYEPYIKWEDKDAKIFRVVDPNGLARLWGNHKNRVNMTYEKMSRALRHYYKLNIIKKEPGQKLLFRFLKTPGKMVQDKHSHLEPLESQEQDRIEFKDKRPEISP
# Summary of the method: as §1
# ELF5 = target: T11, ELF5 (Homo sapiens, UniProt Q9UKW6-2 1-255); details: protein: recombinant; tags: N-terminal GST; dsDNA, one strand shown
# T11 sequence: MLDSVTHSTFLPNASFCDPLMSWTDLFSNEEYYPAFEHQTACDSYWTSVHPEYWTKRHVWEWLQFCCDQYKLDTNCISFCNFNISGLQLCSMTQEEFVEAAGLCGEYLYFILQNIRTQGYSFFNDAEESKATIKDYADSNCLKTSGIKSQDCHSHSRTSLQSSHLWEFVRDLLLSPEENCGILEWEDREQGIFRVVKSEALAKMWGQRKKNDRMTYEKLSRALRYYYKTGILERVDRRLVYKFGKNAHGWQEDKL
# Summary of the method: as §1
# ETV3 = target: T12, ETV3 (Homo sapiens, UniProt P41162-2 1-143); details: protein: recombinant; tags: N-terminal GST; dsDNA, one strand shown
# T12 sequence: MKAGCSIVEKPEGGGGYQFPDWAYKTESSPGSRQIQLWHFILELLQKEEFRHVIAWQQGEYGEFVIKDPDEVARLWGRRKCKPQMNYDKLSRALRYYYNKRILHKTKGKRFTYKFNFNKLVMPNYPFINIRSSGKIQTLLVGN
# Summary of the method: as §1
# ETV6 = ETV6 (Homo sapiens, UniProt P41212 1-452); details: protein: recombinant; tags: N-terminal GST; dsDNA, one strand shown
# Summary of the method: as §1
# Chain of CRX (O43186 whole entry): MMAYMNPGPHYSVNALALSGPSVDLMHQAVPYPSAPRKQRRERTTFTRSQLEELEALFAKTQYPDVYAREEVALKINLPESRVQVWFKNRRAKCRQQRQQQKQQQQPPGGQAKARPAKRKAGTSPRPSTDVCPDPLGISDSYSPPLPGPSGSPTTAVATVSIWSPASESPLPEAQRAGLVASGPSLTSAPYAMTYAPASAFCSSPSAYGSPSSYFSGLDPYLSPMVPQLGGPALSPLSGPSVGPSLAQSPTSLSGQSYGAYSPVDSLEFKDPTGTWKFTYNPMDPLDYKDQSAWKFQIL
# Chain of ELF4 (Q99607 whole entry): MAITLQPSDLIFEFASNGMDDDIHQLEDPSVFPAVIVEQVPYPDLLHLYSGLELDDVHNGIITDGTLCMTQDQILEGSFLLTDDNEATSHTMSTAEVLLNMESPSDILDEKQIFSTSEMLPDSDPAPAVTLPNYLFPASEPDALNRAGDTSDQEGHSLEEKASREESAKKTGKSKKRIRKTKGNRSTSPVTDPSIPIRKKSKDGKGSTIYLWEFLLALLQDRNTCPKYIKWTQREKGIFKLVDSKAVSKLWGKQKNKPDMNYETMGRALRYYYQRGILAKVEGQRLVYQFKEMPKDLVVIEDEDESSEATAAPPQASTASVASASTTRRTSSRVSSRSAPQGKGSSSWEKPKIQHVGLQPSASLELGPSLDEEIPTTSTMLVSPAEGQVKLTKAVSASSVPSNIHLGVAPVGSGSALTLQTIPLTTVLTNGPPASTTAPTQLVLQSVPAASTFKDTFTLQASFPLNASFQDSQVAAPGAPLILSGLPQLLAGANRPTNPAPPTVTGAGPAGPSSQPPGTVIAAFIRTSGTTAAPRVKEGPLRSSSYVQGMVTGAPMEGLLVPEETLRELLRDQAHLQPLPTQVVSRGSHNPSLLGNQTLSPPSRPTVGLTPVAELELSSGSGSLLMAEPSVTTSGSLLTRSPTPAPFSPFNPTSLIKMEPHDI
# Chain of ETV5 (P41161 whole entry): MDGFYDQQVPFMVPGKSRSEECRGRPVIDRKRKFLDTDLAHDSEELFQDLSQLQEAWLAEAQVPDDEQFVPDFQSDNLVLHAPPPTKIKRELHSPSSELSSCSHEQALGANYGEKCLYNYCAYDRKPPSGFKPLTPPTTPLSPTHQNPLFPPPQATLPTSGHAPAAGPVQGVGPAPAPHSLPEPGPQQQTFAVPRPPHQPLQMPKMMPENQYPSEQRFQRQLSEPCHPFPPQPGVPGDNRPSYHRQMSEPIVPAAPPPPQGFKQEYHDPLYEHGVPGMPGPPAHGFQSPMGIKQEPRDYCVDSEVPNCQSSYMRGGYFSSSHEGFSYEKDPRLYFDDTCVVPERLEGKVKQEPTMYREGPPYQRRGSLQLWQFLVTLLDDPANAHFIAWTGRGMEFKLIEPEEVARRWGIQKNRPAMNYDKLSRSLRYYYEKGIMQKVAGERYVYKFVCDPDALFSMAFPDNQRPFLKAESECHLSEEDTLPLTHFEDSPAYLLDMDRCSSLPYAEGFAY
# Chain of ETV1 (P50549 whole entry): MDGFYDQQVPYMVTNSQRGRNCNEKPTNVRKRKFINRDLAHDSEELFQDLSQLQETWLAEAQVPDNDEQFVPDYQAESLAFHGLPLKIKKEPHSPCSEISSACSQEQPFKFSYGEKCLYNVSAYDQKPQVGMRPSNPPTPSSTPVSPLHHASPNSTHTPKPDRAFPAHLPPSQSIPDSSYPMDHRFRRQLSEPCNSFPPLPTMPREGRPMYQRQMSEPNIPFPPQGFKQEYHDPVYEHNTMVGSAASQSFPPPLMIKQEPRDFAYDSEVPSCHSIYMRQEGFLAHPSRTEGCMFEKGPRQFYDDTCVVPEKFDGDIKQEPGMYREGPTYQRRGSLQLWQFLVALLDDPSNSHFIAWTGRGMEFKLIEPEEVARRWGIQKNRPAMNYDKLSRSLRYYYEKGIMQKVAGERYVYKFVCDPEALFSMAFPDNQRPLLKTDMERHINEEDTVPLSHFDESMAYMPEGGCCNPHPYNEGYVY
# Chain of ETV6 (P41212 whole entry): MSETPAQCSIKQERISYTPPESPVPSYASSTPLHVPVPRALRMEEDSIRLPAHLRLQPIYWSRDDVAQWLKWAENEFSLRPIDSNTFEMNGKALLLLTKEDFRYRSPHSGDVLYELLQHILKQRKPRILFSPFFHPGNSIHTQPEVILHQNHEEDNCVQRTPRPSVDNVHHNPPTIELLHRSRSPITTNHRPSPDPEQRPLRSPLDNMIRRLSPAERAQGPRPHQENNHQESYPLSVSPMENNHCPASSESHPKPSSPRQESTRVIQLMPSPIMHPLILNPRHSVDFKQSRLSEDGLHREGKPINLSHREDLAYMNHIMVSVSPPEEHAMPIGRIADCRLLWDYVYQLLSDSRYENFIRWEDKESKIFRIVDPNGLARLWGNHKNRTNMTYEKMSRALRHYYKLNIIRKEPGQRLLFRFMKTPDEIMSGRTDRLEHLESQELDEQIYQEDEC
# Chain of HSF1 (Q00613 whole entry): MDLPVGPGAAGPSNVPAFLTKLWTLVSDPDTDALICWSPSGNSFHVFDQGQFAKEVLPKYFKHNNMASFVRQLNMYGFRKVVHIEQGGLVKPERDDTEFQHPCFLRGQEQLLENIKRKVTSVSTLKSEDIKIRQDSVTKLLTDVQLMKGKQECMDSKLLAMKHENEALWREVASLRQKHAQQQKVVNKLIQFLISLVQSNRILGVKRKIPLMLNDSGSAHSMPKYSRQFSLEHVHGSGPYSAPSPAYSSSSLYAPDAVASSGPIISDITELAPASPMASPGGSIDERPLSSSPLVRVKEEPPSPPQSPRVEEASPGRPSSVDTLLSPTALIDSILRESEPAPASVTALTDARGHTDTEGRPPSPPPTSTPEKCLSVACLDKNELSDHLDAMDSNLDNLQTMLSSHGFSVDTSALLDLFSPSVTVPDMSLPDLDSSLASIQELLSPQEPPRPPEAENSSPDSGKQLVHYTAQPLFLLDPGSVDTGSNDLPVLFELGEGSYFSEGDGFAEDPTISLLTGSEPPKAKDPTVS
sequence,measurement,setting,value
TGTTTC,binding signal,FEV,"1.97 fold enrichment (6-mer frequency, TF over GST control)"
same,binding signal,ETV5,"1.83 fold enrichment (6-mer frequency, TF over GST control)"
same,binding signal,HSF1,"1.43 fold enrichment (6-mer frequency, TF over GST control)"
same,binding signal,SPIC,"1.49 fold enrichment (6-mer frequency, TF over GST control)"
same,binding signal,ELF4,"1.73 fold enrichment (6-mer frequency, TF over GST control)"
same,binding signal,ELK4,"1.55 fold enrichment (6-mer frequency, TF over GST control)"
same,binding signal,ETV2,"1.69 fold enrichment (6-mer frequency, TF over GST control)"
same,binding signal,ELF3,"1.68 fold enrichment (6-mer frequency, TF over GST control)"
same,binding signal,CRX,"1.17 fold enrichment (6-mer frequency, TF over GST control)"
same,binding signal,ETV1,"1.84 fold enrichment (6-mer frequency, TF over GST control)"
same,binding signal,ERF,"1.86 fold enrichment (6-mer frequency, TF over GST control)"
same,binding signal,ETV3L,"1.84 fold enrichment (6-mer frequency, TF over GST control)"
same,binding signal,ETS2,"1.79 fold enrichment (6-mer frequency, TF over GST control)"
same,binding signal,SPDEF,"1.81 fold enrichment (6-mer frequency, TF over GST control)"
same,binding signal,ETV7,"1.89 fold enrichment (6-mer frequency, TF over GST control)"
same,binding signal,ELF5,"2.08 fold enrichment (6-mer frequency, TF over GST control)"
same,binding signal,ETV3,"1.83 fold enrichment (6-mer frequency, TF over GST control)"
same,binding signal,ETV6,"1.95 fold enrichment (6-mer frequency, TF over GST control)"
